In PubChem BioAssay AID1159580 (chemical genetic matrix, 2015):
Values joined by “and” are separate entries in the source; they are usually repeats but may differ in a detail not shown here. Equal values may be shown once. The campaign covered roughly 5,500 compounds. About 2,000 (36%) were called active. About 18% were inconclusive and are not listed. No stated cut-off is given here; in the data, active means normalized growth mostly below about 0.91 (no sharp cut-off); inconclusive means no clear call, values can overlap the other calls; inactive means mostly above about 0.92. The list shows a part of the results.

Assay: chemical genetic growth profiling, strain panel (AID 1159580);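 further: tested at 20 µM; growth read once vehicle control cultures reached saturation at 30 °C; 1 = growth at the plate median or of vehicle wells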
Conditions: S. cerevisiae deletion strains, growth OD

Measured: normalized growth

CC1(C)S[C@@H]2[C@H](NC(=O)[C@H](NC(=O)N3CCNC3=O)c3ccccc3)C(=O)N2C1C(=O)O (stereo partly drawn)
inactive: locus YAL021C, strain ccr4, stronger effect = lower value 0.989 | locus YAL026C, strain drs2, stronger effect = lower value 0.984 | locus YAL030W, strain snc1, stronger effect = lower value 0.969 | locus YBL061C, strain skt5, stronger effect = lower value 0.971 | locus YBR009C, strain hhf1, stronger effect = lower value 0.995 | locus YBR021W, strain FUR4, stronger effect = lower value 1.04 | locus YBR023C, strain chs3, stronger effect = lower value 0.979 | locus YBR171W, strain sec66, stronger effect = lower value 0.974 | locus YBR229C, strain ROT2, stronger effect = lower value 1 | locus YBR231C, strain swc5, stronger effect = lower value 0.984 | locus YBR279W, strain paf1, stronger effect = lower value 0.993 | locus YCL011C, strain gbp2, stronger effect = lower value 0.964 | locus YCL016C, strain dcc1, stronger effect = lower value 0.986 | locus YCL029C, strain bik1, stronger effect = lower value 0.99 | locus YCL061C, strain MRC1, stronger effect = lower value 0.99 | locus YCL069W, strain vba3, stronger effect = lower value 0.996 | locus YCR088W, strain abp1, stronger effect = lower value 0.985 | locus YDL005C, strain med2, stronger effect = lower value 0.978 | locus YDL035C, strain GPR1, stronger effect = lower value 0.992 | locus YDL040C, strain nat1, stronger effect = lower value 0.984 | locus YDL074C, strain BRE1, stronger effect = lower value 1.06 | locus YDL101C, strain DUN1, stronger effect = lower value 0.998 | locus YDL134C, strain PPH21, stronger effect = lower value 1 | locus YDL185W, strain tfp1, stronger effect = lower value 0.952 | locus YDL192W, strain arf1, stronger effect = lower value 0.982 | locus YDR001C, strain nth1, stronger effect = lower value 0.975 | locus YDR069C, strain doa4, stronger effect = lower value 0.988 | locus YDR101C, strain arx1, stronger effect = lower value 1.03 | locus YDR137W, strain rgp1, stronger effect = lower value 0.977 | locus YDR159W, strain sac3, stronger effect = lower value 1 | locus YDR162C, strain NBP2, stronger effect = lower value 0.972 | locus YDR195W, strain ref2 0.995 | locus YDR297W, strain sur2, stronger effect = lower value 0.979 | locus YDR318W, strain mcm21, stronger effect = lower value 0.988 | locus YDR334W, strain swr1, stronger effect = lower value 0.935 | locus YDR335W, strain msn5, stronger effect = lower value 0.971 | locus YDR388W, stronger effect = lower value 0.987 | locus YDR392W, strain spt3, stronger effect = lower value 0.908 | locus YDR502C, strain sam2, stronger effect = lower value 1 | locus YEL003W, strain gim4, stronger effect = lower value 0.994 | locus YEL037C, strain rad23, stronger effect = lower value 0.984 | locus YEL061C, strain CIN8 (second series), stronger effect = lower value 0.984 | locus YEL061C, strain CIN8, stronger effect = lower value 0.996 | locus YER015W, strain faa2, stronger effect = lower value 0.971 | locus YER016W, strain bim1, stronger effect = lower value 1 | locus YER110C, stronger effect = lower value 0.982 | locus YER111C, strain swi4, stronger effect = lower value 0.983 | locus YER155C, strain BEM2 (second series), stronger effect = lower value 0.993 | locus YER155C, strain BEM2, stronger effect = lower value 1.01 | locus YER167W, strain BCK2, stronger effect = lower value 0.997 | locus YFR010W, strain ubp6, stronger effect = lower value 0.967 | locus YGL078C, strain dbp3, stronger effect = lower value 0.989 | locus YGL086W, strain mad1, stronger effect = lower value 1.02 | locus YGL167C, strain pmr1, stronger effect = lower value 0.987 | locus YGL173C, strain kem1, stronger effect = lower value 0.967 | locus YGL227W, strain vid30, stronger effect = lower value 0.994 | locus YGL240W, strain doc1, stronger effect = lower value 1 | locus YGL248W, strain PDE1, stronger effect = lower value 1.01 | locus YGL253W, strain hxk2, stronger effect = lower value 0.996 | locus YGR135W, strain pre9, stronger effect = lower value 0.95 | locus YGR252W, strain gcn5, stronger effect = lower value 1 | locus YHR013C, strain ard1, stronger effect = lower value 0.957 | locus YHR027C, strain rpn1, stronger effect = lower value 0.966 | locus YHR030C, strain SLT2, stronger effect = lower value 0.984 and 0.983 | locus YHR079C, strain IRE1 (second series), stronger effect = lower value 0.983 | locus YHR079C, strain IRE1, stronger effect = lower value 0.963 | locus YHR094C, strain hxt1, stronger effect = lower value 0.982 | locus YHR129C, strain ARP1, stronger effect = lower value 0.997 | locus YHR142W, strain chs7, stronger effect = lower value 0.955 | locus YHR200W, strain rpn10, stronger effect = lower value 0.989 | locus YIL066C, strain RNR3, stronger effect = lower value 0.99 | locus YIL073C, strain SPO22, stronger effect = lower value 0.902 | locus YIL125W, strain kgd1, stronger effect = lower value 1 | locus YIR030C, strain dcg1, stronger effect = lower value 0.969 | locus YJL092W, strain hpr5, stronger effect = lower value 0.988 | locus YJL095W, strain BCK1 (second series), stronger effect = lower value 0.989 | locus YJL095W, strain BCK1, stronger effect = lower value 1.04 and 0.971 | locus YJL115W, strain asf1, stronger effect = lower value 0.96 | locus YJL129C, strain trk1, stronger effect = lower value 1.01 | locus YJL134W, strain LCB3, stronger effect = lower value 0.993 | locus YJL154C, strain vps35, stronger effect = lower value 0.972 | locus YJL164C, strain tpk1, stronger effect = lower value 0.996 | locus YJL166W, strain qcr8, stronger effect = lower value 0.956 | locus YJL168C, strain set2, stronger effect = lower value 0.998 | locus YJL187C, strain SWE1 (second series), stronger effect = lower value 1 | locus YJL187C, strain SWE1, stronger effect = lower value 0.988 | locus YJR043C, strain POL32, stronger effect = lower value 1.03 | locus YJR066W, strain TOR1, stronger effect = lower value 0.966
